The source made the active and inactive calls.
Columns and labels:
[1] = binders of probe aFSTL3 on microarray, primary screen, stem cell growth factor project, biochemical, small-molecule microarray, fluorescence 635/667 (AID 1064); settings: higher = more signal;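 further: measures binding of the biotinylated anti-FSTL3 antibody to printed compounds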
[2] = binders from COS7 lysate, DM2A8 probe, primary screen, torsin A project, cell lysate, small-molecule microarray, fluorescence 635/667 (AID 1065); settings: higher = more signal, COS7 lysate expressing mutant human TOR1A
[3] = binders of probe aFGF2 on microarray, primary screen, stem cell growth factor project, biochemical, small-molecule microarray, fluorescence 635/667 (AID 1067); settings: higher = more signal;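 further: measures binding of biotinylated aFGF2 protein to printed compounds on slides; z-score merges feature fluorescence and signal-to-noise across triplicate slides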
[4] = binders of probe aFGF10 on microarray, primary screen, stem cell growth factor project, biochemical, small-molecule microarray, fluorescence 635/667 (AID 1071); settings: higher = more signal;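 further: score merges 667 nm spot intensity and signal to noise from triplicate slides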
[5] = biological target: Neurogenic locus notch homolog protein 2 (Homo sapiens) (UniProt Q04721); experiment: Notch2 binders on small-molecule microarrays, primary screen, biochemical, small-molecule microarray, 635 nm fluorescence, stem cell growth factors (AID 1073); settings: Notch2 binding, higher = more signal
[6] = biological target: Pro-neuregulin-1, membrane-bound isoform (Homo sapiens) (UniProt Q02297); experiment: NRG1 binders on small-molecule microarrays, primary screen, psychiatric disease protein project, biochemical, small-molecule microarray, fluorescence 635/667 (AID 1075); settings: NRG1 binding, 635 nm fluorescence, higher = more signal;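 further: score combines 667 nm spot fluorescence with signal to noise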
[7] = test system: Neuregulin-1 EGF-like domain; experiment: binders of neuregulin-1 EGF-like domain, primary screen, biochemical, small-molecule microarray, 635 nm fluorescence (AID 1081); settings: small-molecule microarray binding, higher = more signal;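 further: binding of the protein to compounds printed on small-molecule microarray slides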
[8] = FRG1 promoter luciferase signal modulators, primary screen, FRG1 inhibition for FSHD, cell-based, C2C12 myotubes, firefly/Renilla luciferase, luminescence (AID 1084); settings: higher = more signal, called active from +8 up or from −8 down
[9] = binders of probe aFST on microarray, primary screen, stem cell growth factor project, biochemical, small-molecule microarray, fluorescence 635/667 (AID 1086); settings: higher = more signal;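 further: score merges 667 nm fluorescence with signal-to-noise of each printed compound spot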
[10] = binders of probe aHhip on microarray, primary screen, stem cell growth factor project, biochemical, small-molecule microarray, fluorescence 635/667 (AID 1087); settings: higher = more signal;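 further: score merges spot fluorescence at 667nm with spot signal to noise ratio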
[11] = test system: PRMT1 (protein arginine N-methyltransferase 1); experiment: PRMT1 binders on small-molecule microarrays, primary screen, biochemical, small-molecule microarray, 635 nm fluorescence (AID 1088); settings: small-molecule microarray binding, higher = more signal;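 further: binding of Prmt1 protein to compounds spotted on small-molecule microarray slides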
[12] = yeast growth modulation, basal conditions, primary screen, YJM789 clinical isolate, OD600, 24 h (AID 1089);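 further: growth of clinical yeast isolate S. cerevisiae YJM 789 seeded 1000 cells per well; test concentration not given here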; settings: S. cerevisiae YJM789 growth, higher = more signal, called active from +8 up or from −8 down
[13] = fission yeast growth modulation, primary screen, strain 972, OD600, 24 h, no modulator (AID 1090);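 further: basal condition with compound alone and no growth modifier present; test concentration not given here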; settings: S. pombe 972 growth, higher = more signal, called active from +8 up or from −8 down
[14] = S. cerevisiae growth modulation with rapamycin, primary screen, strain BY4716, OD600, 96 h (AID 1091); settings: higher = more signal, called active from +8 up or from −8 down; further: test concentration not given here
[15] = biological target: Torsin-1A-interacting protein 2 (Homo sapiens) (UniProt Q8NFQ8); experiment: LULL1 binders on small-molecule microarray, primary screen, cell lysate, human LULL1 lysate, 635/667 nm fluorescence (AID 1092); settings: hLULL1 lysate binding, 635 nm fluorescence, higher = more signal;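 further: probe is lysate of COS7 cells overexpressing human LULL1; score merges per-feature 667 nm fluorescence with signal-to-noise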
[16] = E. coli growth modulation, two-sided OD650, primary screen, E. coli filamentation project, strain DRC41, 24 h (AID 1093); settings: OD650, 24 h, higher = more signal, called active from +8 up or from −8 down;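 further: MC1000 strain lacking acrAB efflux and sulA so SOS filamentation is blocked; test concentration not given here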
[17] = small-molecule microarray binders of probe aLefty2, primary screen, biochemical, biotinylated probe, 635/667 nm fluorescence (AID 1094); settings: higher = more signal;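 further: score merges spot fluorescence near 667 nm with spot signal-to-noise ratio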
[18] = test system: Noggin (protein binding on small-molecule microarray); experiment: Noggin binders on small-molecule microarray, primary screen, biochemical, 635/667 nm fluorescence (AID 1095); settings: 635 nm fluorescence, higher = more signal;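 further: score merges 667 nm feature fluorescence with signal to noise over triplicate slides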
[19] = biological target: Neurogenic locus notch homolog protein 3 (Homo sapiens) (UniProt Q9UM47); experiment: NOTCH3 binders on small-molecule microarray, primary screen, biochemical, 635/667 nm fluorescence (AID 1096); settings: NOTCH3 binding, 635 nm fluorescence, higher = more signal
[20] = small-molecule microarray binders of probe aEGFR, primary screen, biochemical, biotinylated probe, 635/667 nm fluorescence (AID 1097); settings: higher = more signal;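 further: probe is a biotinylated anti-EGFR antibody binding compounds printed on slides; score combines fluorescence near 667 nm and signal to noise of each spot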

Pro-neuregulin-1, membrane-bound isoform (Homo sapiens), sequence (Q02297 whole entry, looked up, the tested form may be a part, canonical isoform): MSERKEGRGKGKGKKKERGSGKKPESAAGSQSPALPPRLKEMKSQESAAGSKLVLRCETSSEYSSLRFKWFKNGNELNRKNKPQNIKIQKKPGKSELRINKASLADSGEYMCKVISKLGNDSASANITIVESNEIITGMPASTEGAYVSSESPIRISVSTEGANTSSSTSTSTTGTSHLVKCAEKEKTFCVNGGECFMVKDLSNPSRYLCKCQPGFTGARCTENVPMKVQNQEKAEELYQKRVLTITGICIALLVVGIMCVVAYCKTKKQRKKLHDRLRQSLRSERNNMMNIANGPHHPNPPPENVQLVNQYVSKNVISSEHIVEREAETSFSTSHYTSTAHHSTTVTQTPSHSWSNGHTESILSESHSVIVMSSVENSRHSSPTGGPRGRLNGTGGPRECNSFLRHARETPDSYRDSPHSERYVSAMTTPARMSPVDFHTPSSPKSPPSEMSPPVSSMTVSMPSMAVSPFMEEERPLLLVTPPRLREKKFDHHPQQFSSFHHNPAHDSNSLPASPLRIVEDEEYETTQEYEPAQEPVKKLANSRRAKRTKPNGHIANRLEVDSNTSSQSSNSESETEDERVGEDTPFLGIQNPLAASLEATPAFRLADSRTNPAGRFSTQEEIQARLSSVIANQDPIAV
Neurogenic locus notch homolog protein 3 (Homo sapiens), sequence (Q9UM47 whole entry, looked up): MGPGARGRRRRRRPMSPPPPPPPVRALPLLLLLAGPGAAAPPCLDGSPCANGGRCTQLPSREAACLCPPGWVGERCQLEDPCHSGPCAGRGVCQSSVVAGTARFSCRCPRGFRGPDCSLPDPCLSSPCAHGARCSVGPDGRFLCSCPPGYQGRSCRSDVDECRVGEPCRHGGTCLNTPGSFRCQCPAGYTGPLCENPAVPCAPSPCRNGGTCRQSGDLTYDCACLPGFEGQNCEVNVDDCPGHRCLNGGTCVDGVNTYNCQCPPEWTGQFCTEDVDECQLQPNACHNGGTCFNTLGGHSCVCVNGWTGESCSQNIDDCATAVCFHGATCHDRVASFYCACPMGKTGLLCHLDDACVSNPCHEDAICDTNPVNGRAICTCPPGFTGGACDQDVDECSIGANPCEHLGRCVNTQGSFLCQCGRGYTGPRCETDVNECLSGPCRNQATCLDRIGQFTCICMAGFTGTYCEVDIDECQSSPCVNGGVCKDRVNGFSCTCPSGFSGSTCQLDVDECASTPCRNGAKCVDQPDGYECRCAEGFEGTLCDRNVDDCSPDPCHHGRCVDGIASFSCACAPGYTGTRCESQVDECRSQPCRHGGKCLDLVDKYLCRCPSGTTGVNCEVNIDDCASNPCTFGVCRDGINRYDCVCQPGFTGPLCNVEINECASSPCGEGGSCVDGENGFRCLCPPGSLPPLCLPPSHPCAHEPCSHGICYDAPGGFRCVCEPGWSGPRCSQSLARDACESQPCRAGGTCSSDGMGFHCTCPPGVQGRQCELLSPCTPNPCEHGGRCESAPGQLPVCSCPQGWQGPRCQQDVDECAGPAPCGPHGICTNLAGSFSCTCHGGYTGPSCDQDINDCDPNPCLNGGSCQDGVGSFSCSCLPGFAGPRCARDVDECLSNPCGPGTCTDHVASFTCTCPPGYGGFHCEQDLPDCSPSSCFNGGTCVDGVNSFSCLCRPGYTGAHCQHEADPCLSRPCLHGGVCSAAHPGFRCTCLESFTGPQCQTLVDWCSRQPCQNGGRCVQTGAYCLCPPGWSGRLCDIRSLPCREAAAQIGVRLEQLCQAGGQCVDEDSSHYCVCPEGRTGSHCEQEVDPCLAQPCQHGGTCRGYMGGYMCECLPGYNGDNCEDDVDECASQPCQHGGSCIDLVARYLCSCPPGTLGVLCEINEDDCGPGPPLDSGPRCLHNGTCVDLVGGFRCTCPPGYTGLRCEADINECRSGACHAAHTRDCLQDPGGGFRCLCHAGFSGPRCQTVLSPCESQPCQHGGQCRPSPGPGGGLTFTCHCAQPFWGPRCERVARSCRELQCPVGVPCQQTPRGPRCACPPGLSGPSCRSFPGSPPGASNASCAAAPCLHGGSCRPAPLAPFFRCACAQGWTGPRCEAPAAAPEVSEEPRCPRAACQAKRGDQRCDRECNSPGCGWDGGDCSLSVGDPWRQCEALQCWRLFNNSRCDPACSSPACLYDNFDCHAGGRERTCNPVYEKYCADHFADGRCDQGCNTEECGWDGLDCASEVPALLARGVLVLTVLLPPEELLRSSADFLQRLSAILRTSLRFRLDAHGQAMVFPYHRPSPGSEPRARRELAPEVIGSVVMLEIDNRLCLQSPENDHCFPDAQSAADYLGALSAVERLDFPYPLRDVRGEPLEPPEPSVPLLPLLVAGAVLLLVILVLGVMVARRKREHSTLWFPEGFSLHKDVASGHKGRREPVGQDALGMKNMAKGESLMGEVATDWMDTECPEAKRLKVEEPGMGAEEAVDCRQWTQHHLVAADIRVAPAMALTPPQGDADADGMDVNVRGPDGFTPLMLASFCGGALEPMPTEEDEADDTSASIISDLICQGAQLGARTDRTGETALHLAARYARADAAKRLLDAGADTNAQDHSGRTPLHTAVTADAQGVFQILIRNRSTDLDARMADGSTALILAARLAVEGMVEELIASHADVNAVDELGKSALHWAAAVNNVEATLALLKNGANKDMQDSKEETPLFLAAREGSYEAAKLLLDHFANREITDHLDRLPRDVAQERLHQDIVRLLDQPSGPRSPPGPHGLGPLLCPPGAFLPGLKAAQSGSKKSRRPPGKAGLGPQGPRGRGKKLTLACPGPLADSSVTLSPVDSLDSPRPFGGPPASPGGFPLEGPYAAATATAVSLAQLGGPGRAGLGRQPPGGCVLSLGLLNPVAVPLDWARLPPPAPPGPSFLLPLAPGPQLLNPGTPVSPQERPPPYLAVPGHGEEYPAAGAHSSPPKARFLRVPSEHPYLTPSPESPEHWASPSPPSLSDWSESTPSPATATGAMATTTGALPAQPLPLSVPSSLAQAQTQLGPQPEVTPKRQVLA
Torsin-1A-interacting protein 2 (Homo sapiens), sequence (Q8NFQ8 whole entry, looked up): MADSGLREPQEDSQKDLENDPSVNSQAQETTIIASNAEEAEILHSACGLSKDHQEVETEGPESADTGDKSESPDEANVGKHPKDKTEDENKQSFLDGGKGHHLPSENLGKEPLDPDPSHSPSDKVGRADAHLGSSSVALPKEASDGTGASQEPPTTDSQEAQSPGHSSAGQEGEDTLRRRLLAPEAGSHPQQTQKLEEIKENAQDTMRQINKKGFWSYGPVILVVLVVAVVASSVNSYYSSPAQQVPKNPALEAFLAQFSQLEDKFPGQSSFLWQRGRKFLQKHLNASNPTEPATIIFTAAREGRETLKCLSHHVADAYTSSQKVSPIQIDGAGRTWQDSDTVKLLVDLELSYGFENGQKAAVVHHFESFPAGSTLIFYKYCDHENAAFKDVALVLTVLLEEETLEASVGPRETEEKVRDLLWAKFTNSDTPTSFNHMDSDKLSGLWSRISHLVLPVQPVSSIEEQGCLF

SMILES	composite z-score [1]	composite z-score [2]	composite z-score [3]	composite z-score [4]	composite z-score [5]	composite z-score [6]	composite z-score [7]	z-score [8]	composite z-score [9]	composite z-score [10]	composite z-score [11]	z-score [12]	z-score [13]	z-score [14]	composite z-score [15]	z-score [16]	composite z-score [17]	composite z-score [18]	composite z-score [19]	composite z-score [20]
Cc1ccc(S[C@]2(C(=O)O)CC(=O)N(Cc3ccccc3)[C@@H]2c2ccc(CO)cc2)cc1	0.58	0.131	-0.0853	-1.1	0.0203	-0.33	0.736	-0.579 (inactive)	0.262	-0.367	0.191	-0.179 (inactive)	-2.58 (inactive)	0.215 (inactive)	1.88	2.49 (inactive)	-0.0953	-0.674	-0.0738	-0.136
C=C(COC)/C(=C/C[C@@H](OC(C)=O)c1cccc(OCCO)c1)c1cc(C(=O)OC)ccc1OC	0.0462	0.361	-0.103	0.396	-0.0821	-0.582	0.597	-0.637 (inactive)	0.105	0.0274	0.602	0.036 (inactive)	-1.11 (inactive)	-1.03 (inactive)	0.228	1.09 (inactive)	0.0116	1.56	0.493	-0.15
O=C1O[C@H](c2ccccc2)[C@H](c2ccccc2)N2[C@H]1[C@@H](C(=O)NC[C@H](O)c1ccccc1)[C@]1(C(=O)Nc3ccc(C#CC4(O)CCCCCC4)cc31)[C@H]2c1ccc(OCCO)cc1	0.247	0.634	0.0589	0.577	1.19	1.02	1.24	1.04 (inactive)	0.388	0.0024	1.32	1.93 (inactive)	-0.538 (inactive)	4.16 (inactive)	2.72	3.35 (inactive)	0.159	0.423	0.868	0.0301
COCCCNC(=O)[C@@H]1c2ccccc2C(=O)N(CC23CC4CC(CC(C4)C2)C3)[C@H]1c1ccc(CO)cc1	0.621	0.173	0.177	0.325	1.46	-0.0557	1.1	-2.03 (inactive)	0.327	0.0053	1.49	0.4 (inactive)	-1.02 (inactive)	0.182 (inactive)	1.56	-0.494 (inactive)	0.242	0.39	0.588	0.135
COc1ccc(-c2ccccc2[C@@H]2N[C@H](C(=O)O)CC[C@H]2C)cc1	-0.285	-0.0323	-0.132	0.277	0.244	-0.233	0.424	-0.438 (inactive)	0.0952	-0.134	-0.408	-0.306 (inactive)	-0.572 (inactive)	0.492 (inactive)	0.47	0.189 (inactive)	-0.05	0.412	0.412	0.0068
CN1C(=O)C2C=CC(C(O)c3ccc(N(C)C)cc3)N(Nc3ccc([N+](=O)[O-])cc3[N+](=O)[O-])C2C1=O (stereo not given)	1.56	0.989	0.126	0.739	1.6	1.25	1.31	2 (inactive)	1.29	-0.0296	1.1	0.0069 (inactive)	-0.0787 (inactive)	-0.183 (inactive)	2.77	-0.465 (inactive)	0.452	0.0496	1.1	0.335
COC(=O)[C@@]1(Cc2ccccc2CN=[N+]=[N-])N=C(c2ccc(OCCCO)cc2)O[C@H]1c1ccccc1N=[N+]=[N-]	0.127	-0.523	-0.0004	-0.259	0.167	1.09	1.13	1.17 (inactive)	0.19	0.0826	1.42	0.763 (inactive)	2.17 (inactive)	36 (active)	2.18	0.0738 (inactive)	-0.184	0.0678	0.698	-0.0372
CCOC(=O)C1=CC[C@@H](c2ccc(-c3ccc(OCc4ccccc4)cc3)c(OC)c2)N(S(=O)(=O)c2ccc(C)cc2)[C@H]1c1ccccc1	-0.216	0.448	0.0188	0.668	1.49	1.36	0.952	0.141 (inactive)	0.9	0.314	1.46	-0.534 (inactive)	-1.27 (inactive)	3.66 (inactive)	2.93	-0.0642 (inactive)	0.158	0.73	1.09	-0.0255
C=CCNC(=O)[C@H]1[C@@H]2C(=O)O[C@@H](c3ccccc3)[C@@H](c3ccccc3)N2[C@@H](c2ccc(O)cc2)[C@]12C(=O)Nc1ccc(C#CCNC(N)=O)cc12	0.587	-0.0883	-0.128	-0.608	-1.11	1.07	0.858	-0.477 (inactive)	-0.526	-0.21	0.0982	-0.396 (inactive)	-0.37 (inactive)	0.402 (inactive)	1.87	2.18 (inactive)	-0.282	-0.643	-1.01	-0.216
COc1ccc(NN2C(C(O)c3cc(OC)c(OC)c(OC)c3)C=CC3C(=O)N(C4CCCCC4)C(=O)C32)cc1 (stereo not given)	0.833	-0.194	0.123	0.767	1.63	1.09	1.07	1.02 (inactive)	1.51	0.0734	0.544	0.199 (inactive)	0.966 (inactive)	0.169 (inactive)	2.87	-0.319 (inactive)	0.358	0.116	1.08	0.142
Cc1ccc(S[C@]2(C(=O)O)CC(=O)N(Cc3cc(C(F)(F)F)cc(C(F)(F)F)c3)[C@@H]2c2ccc(CO)cc2I)cc1	0.793	0.0039	-0.103	0.002	-1.18	1.28	0.603	0.419 (inactive)	-0.292	0.0373	1.33	-0.455 (inactive)	-2.26 (inactive)	2.31 (inactive)	1.59	0.663 (inactive)	0.107	-1.49	-0.913	-0.264
CC(=O)NCCCC[C@@H]1NC(=O)[C@H]2C[C@@H](C(=O)NCCCCCCN(C)C)[C@@H](c3ccc(O)cc3)N2C1=O	-0.463	1.68	-0.0876	0.785	0.269	1.43	1.48	4.59 (inactive)	0.31	0.0401	1.54	-0.139 (inactive)	-0.566 (inactive)	0.613 (inactive)	2.97	-0.179 (inactive)	-0.0391	1.71	0.989	0.0122

From PubChem BioAssay
